# According to article PMC7862700, “An all-to-all approach to the identification of sequence-specific readers for epigenetic DNA modifications on cytosine”:
# Assays:
# Assay in all cases: DAPPL (digital affinity profiling via proximity ligation, sequencing); 10 mM Tris-HCl pH 7.5, 50 mM NaCl, 1 mM DTT, 4% glycerol, room temperature, 30 min; GST-TFs on glutathione beads, 16-mer random dsDNA library, 0.1% formaldehyde crosslink after washing; high values mean tight binding
# [1] = biological target: T1, FEV (Homo sapiens, UniProt Q99581 1-238); conditions: protein: recombinant; tags: N-terminal GST; dsDNA, one strand shown
# T1 sequence: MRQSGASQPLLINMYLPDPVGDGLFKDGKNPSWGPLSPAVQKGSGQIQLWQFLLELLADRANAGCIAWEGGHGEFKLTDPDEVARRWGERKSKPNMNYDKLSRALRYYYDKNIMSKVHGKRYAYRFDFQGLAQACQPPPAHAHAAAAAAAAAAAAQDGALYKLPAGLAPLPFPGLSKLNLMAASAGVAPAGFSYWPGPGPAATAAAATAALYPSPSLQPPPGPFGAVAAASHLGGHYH
# Outline: (§1)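 Human transcription factors were made in yeast as GST fusions, captured on glutathione beads and barcoded with DNA. With a tag-only sample included, the pool was incubated with 200 nmole of a random double-stranded 16-mer DNA library in Tris/NaCl/DTT/glycerol buffer at room temperature for 30 min, then crosslinked with 0.1% formaldehyde after washing, ligated by proximity, amplified and sequenced. For binding signal, each hexamer's read frequency for a factor is divided by its frequency for the tag-only sample.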
# [2] = biological target: ETV5 (Homo sapiens, UniProt P41161 1-510); conditions: protein: recombinant; tags: N-terminal GST; dsDNA, one strand shown
# Chain of ETV5 (P41161 whole entry): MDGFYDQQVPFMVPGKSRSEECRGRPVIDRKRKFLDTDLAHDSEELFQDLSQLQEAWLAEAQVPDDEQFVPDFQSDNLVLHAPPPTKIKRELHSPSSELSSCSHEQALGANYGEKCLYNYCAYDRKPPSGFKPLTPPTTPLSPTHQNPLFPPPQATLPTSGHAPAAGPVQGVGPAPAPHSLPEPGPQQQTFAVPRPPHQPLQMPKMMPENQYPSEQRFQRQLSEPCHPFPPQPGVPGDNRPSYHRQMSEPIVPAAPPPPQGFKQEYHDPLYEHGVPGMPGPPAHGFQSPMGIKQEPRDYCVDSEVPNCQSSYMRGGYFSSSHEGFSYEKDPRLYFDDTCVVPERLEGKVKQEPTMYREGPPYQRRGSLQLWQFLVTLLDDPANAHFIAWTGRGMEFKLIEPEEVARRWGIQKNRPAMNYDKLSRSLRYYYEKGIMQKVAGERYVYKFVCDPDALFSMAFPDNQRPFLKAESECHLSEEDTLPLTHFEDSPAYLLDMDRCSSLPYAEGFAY
# Outline: as §1
# [3] = biological target: HSF1 (Homo sapiens, UniProt Q00613 1-529); conditions: protein: recombinant; tags: N-terminal GST; chain copies: 3; dsDNA, one strand shown
# Chain of HSF1 (Q00613 whole entry): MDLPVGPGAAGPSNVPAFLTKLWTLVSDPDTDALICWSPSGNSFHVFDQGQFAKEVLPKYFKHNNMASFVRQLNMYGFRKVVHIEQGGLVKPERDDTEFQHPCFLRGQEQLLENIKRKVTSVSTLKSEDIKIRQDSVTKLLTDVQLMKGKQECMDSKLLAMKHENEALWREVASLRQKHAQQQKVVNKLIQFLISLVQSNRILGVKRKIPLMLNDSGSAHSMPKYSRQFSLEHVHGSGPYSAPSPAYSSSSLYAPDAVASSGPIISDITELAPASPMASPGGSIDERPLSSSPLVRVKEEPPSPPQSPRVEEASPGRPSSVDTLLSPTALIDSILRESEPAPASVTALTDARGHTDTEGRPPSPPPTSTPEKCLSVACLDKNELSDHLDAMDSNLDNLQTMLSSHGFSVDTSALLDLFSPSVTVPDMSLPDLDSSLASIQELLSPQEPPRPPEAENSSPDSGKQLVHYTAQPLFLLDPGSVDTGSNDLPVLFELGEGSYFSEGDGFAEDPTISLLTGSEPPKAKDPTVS
# Outline: as §1
# [4] = biological target: T2, SPIC (Homo sapiens, UniProt Q8N5J4 1-248); conditions: protein: recombinant; tags: N-terminal GST; dsDNA, one strand shown
# T2 sequence: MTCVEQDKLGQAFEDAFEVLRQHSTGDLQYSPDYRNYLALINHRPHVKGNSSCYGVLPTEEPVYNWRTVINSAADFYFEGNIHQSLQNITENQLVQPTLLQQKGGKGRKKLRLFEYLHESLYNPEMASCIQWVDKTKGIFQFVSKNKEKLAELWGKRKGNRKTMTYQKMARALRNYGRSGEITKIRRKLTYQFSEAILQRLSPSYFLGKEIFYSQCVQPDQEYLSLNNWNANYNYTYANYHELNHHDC
# Outline: as §1
# [5] = biological target: ELF4 (Homo sapiens, UniProt Q99607 1-663); conditions: protein: recombinant; tags: N-terminal GST; dsDNA, one strand shown
# Chain of ELF4 (Q99607 whole entry): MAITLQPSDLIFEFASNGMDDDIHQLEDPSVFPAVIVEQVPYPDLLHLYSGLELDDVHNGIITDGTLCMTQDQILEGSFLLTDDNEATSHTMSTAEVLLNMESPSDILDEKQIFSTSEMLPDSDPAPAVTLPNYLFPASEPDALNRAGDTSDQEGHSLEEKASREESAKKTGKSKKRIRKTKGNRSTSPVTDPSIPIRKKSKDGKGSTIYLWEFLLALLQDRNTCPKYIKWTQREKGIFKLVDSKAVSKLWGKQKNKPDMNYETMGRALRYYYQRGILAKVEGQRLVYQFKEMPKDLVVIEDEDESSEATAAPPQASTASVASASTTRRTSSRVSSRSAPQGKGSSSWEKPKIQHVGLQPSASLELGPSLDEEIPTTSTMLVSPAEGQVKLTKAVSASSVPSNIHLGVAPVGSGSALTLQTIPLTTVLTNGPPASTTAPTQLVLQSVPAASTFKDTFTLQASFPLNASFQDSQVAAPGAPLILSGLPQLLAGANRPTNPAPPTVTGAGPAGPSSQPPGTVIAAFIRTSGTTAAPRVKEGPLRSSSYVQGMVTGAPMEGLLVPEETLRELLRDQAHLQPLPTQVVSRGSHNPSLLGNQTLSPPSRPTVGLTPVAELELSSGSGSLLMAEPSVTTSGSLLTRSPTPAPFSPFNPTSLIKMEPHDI
# Outline: as §1
# [6] = biological target: T3, ELK4 (Homo sapiens, UniProt P28324-2 1-405); conditions: protein: recombinant; tags: N-terminal GST; dsDNA, one strand shown
# T3 sequence: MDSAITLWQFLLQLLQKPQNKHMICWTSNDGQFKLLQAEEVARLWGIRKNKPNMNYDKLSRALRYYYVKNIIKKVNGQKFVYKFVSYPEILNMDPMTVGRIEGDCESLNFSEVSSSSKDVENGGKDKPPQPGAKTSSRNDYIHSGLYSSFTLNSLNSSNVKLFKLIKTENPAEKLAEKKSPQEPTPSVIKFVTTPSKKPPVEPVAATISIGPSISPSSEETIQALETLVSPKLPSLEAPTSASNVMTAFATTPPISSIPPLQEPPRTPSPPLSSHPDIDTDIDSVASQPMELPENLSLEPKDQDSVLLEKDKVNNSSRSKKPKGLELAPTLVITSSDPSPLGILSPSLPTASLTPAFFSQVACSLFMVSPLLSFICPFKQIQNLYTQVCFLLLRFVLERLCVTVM
# Outline: as §1
# [7] = biological target: T4, ETV2 (Homo sapiens, UniProt O00321 1-342); conditions: protein: recombinant; tags: N-terminal GST; dsDNA, one strand shown
# T4 sequence: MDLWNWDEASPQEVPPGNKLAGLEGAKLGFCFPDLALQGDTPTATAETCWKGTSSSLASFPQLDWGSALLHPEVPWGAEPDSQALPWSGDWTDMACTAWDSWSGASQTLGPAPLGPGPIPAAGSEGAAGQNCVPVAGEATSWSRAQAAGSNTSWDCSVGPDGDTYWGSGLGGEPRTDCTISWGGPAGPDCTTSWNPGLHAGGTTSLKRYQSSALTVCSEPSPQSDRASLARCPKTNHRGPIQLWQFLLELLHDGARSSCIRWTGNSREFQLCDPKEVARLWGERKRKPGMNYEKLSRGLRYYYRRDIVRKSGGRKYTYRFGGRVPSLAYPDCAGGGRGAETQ
# Outline: as §1
# [8] = biological target: T5, ELF3 (Homo sapiens, UniProt P78545 1-371); conditions: protein: recombinant; tags: N-terminal GST; dsDNA, one strand shown
# T5 sequence: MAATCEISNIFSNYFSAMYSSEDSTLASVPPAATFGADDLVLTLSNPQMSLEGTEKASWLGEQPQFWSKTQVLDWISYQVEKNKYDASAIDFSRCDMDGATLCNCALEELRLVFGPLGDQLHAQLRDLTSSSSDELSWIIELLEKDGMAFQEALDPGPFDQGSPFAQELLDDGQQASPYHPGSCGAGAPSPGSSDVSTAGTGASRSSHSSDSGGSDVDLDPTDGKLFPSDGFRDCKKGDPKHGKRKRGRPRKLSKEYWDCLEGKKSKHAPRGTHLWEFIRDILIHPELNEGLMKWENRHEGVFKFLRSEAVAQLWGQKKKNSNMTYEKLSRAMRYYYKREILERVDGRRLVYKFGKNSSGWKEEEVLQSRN
# Outline: as §1
# [9] = biological target: CRX (Homo sapiens, UniProt O43186 1-299); conditions: protein: recombinant; tags: N-terminal GST; dsDNA, one strand shown
# Chain of CRX (O43186 whole entry): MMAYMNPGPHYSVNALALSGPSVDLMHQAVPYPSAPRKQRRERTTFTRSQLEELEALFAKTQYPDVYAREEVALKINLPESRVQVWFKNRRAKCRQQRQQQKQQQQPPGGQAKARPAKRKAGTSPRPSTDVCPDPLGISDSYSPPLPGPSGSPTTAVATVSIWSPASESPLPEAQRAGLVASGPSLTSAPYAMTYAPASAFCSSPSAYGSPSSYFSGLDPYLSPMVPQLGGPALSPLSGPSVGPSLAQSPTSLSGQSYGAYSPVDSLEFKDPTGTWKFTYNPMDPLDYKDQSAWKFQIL
# Outline: as §1
# [10] = biological target: ETV1 (Homo sapiens, UniProt P50549 1-477); conditions: protein: recombinant; tags: N-terminal GST; dsDNA, one strand shown
# Chain of ETV1 (P50549 whole entry): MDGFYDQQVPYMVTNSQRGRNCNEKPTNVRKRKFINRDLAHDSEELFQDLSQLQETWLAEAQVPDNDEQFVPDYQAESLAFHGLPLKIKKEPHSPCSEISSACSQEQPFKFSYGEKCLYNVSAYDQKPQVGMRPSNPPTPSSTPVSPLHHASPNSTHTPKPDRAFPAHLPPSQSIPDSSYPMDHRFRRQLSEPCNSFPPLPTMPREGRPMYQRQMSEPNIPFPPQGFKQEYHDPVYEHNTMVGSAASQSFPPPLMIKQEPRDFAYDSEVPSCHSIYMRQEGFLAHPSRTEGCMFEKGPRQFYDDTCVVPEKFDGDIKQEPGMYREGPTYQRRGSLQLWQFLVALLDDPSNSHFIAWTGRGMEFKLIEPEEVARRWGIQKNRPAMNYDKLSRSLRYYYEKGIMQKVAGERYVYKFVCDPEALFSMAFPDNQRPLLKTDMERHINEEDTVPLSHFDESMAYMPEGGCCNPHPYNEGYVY
# Outline: as §1
# [11] = biological target: T6, ERF (Homo sapiens, UniProt P50548 1-548); conditions: protein: recombinant; tags: N-terminal GST; dsDNA, one strand shown
# T6 sequence: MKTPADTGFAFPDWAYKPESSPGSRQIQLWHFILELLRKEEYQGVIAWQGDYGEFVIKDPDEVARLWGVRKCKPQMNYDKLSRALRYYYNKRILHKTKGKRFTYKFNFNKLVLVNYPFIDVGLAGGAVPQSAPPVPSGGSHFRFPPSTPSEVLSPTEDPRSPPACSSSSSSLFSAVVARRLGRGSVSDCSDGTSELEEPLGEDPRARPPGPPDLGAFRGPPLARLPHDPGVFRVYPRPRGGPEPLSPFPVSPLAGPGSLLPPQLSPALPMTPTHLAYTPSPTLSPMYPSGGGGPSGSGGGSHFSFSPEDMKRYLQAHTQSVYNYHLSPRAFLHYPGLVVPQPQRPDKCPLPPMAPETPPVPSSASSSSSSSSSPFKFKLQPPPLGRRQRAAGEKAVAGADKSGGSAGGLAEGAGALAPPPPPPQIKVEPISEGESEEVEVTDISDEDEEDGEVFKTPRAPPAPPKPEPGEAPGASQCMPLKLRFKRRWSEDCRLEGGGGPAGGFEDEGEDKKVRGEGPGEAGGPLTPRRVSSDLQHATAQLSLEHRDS
# Outline: as §1
# [12] = biological target: T7, ETV3L (Homo sapiens, UniProt Q6ZN32 1-361); conditions: protein: recombinant; tags: N-terminal GST; dsDNA, one strand shown
# T7 sequence: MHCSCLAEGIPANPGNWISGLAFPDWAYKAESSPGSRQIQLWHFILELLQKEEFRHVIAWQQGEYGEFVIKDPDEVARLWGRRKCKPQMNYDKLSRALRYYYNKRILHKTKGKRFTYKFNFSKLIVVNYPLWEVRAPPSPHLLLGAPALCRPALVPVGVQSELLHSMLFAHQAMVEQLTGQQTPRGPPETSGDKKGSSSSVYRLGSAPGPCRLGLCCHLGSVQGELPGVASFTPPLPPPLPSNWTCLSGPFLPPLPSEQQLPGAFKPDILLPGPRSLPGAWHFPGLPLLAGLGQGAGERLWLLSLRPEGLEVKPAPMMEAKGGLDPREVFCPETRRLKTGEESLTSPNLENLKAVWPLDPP
# Outline: as §1
# [13] = biological target: T8, ETS2 (Homo sapiens, UniProt P15036 1-469); conditions: protein: recombinant; tags: N-terminal GST; dsDNA, one strand shown
# T8 sequence: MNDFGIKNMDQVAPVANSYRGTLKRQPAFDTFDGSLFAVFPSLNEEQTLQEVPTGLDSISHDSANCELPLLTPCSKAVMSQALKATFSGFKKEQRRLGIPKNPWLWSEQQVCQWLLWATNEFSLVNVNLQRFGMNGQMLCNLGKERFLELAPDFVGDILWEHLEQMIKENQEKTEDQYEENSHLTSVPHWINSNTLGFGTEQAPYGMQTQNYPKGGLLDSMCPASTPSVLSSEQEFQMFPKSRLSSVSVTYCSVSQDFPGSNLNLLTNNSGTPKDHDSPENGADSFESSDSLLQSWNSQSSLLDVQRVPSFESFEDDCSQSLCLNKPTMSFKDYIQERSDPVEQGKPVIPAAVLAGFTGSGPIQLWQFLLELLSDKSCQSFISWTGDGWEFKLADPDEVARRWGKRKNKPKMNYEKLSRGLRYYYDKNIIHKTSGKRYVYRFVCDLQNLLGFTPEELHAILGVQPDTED
# Outline: as §1
# [14] = biological target: T9, SPDEF (Homo sapiens, UniProt O95238 1-335); conditions: protein: recombinant; tags: N-terminal GST; dsDNA, one strand shown
# T9 sequence: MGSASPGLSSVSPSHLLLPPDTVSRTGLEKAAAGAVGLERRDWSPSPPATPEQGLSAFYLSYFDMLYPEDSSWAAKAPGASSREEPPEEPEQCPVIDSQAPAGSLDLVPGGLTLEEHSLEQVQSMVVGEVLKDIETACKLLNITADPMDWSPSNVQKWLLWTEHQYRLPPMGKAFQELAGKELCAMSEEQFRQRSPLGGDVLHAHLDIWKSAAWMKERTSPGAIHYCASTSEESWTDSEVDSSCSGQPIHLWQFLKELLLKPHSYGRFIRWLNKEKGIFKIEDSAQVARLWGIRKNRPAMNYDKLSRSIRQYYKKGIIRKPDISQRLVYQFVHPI
# Outline: as §1
# [15] = biological target: T10, ETV7 (Homo sapiens, UniProt Q9Y603 1-341); conditions: protein: recombinant; tags: N-terminal GST; dsDNA, one strand shown
# T10 sequence: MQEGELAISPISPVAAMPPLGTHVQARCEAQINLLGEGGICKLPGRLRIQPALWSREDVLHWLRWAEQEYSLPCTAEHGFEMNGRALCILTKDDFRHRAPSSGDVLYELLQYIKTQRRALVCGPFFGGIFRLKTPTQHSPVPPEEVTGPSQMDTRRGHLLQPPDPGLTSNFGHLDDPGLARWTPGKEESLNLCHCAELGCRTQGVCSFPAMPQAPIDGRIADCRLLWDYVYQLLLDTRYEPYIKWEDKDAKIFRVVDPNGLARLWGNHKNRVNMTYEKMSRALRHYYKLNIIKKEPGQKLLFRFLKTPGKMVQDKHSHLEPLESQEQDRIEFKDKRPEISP
# Outline: as §1
# [16] = biological target: T11, ELF5 (Homo sapiens, UniProt Q9UKW6-2 1-255); conditions: protein: recombinant; tags: N-terminal GST; dsDNA, one strand shown
# T11 sequence: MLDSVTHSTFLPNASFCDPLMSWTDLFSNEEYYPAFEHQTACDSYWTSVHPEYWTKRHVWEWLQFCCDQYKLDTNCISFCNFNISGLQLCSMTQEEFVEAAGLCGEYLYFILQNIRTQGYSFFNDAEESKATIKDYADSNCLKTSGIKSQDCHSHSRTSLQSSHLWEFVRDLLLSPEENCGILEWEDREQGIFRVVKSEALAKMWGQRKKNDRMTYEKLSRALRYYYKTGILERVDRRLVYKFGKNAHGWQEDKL
# Outline: as §1
# [17] = biological target: T12, ETV3 (Homo sapiens, UniProt P41162-2 1-143); conditions: protein: recombinant; tags: N-terminal GST; dsDNA, one strand shown
# T12 sequence: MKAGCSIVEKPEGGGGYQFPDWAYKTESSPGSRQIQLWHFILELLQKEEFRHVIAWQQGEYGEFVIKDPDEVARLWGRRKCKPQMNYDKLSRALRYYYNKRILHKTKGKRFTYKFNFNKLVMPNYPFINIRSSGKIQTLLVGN
# Outline: as §1
# [18] = biological target: ETV6 (Homo sapiens, UniProt P41212 1-452); conditions: protein: recombinant; tags: N-terminal GST; dsDNA, one strand shown
# Chain of ETV6 (P41212 whole entry): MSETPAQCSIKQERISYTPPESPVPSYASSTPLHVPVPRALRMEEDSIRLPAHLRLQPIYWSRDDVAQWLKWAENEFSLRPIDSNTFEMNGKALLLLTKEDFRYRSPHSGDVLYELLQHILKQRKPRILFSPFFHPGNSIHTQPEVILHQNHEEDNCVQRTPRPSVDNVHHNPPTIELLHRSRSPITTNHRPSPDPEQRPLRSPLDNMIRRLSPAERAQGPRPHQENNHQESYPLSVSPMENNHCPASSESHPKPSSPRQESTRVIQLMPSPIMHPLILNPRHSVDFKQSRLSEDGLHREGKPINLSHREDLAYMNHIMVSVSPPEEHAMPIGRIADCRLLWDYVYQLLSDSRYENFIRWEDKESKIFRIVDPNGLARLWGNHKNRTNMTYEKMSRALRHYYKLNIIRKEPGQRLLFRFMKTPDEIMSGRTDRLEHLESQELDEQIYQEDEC
# Outline: as §1
sequence,measurement,setting,value
TCGACA,binding signal,[1],"1.3 fold enrichment (6-mer frequency, TF over GST control)"
same,binding signal,[2],"1.32 fold enrichment (6-mer frequency, TF over GST control)"
same,binding signal,[3],"1.38 fold enrichment (6-mer frequency, TF over GST control)"
same,binding signal,[4],"1.28 fold enrichment (6-mer frequency, TF over GST control)"
same,binding signal,[5],"1.43 fold enrichment (6-mer frequency, TF over GST control)"
same,binding signal,[6],"1.42 fold enrichment (6-mer frequency, TF over GST control)"
same,binding signal,[7],"1.19 fold enrichment (6-mer frequency, TF over GST control)"
same,binding signal,[8],"1.23 fold enrichment (6-mer frequency, TF over GST control)"
same,binding signal,[9],"1.19 fold enrichment (6-mer frequency, TF over GST control)"
same,binding signal,[10],"1.4 fold enrichment (6-mer frequency, TF over GST control)"
same,binding signal,[11],"1.35 fold enrichment (6-mer frequency, TF over GST control)"
same,binding signal,[12],"1.3 fold enrichment (6-mer frequency, TF over GST control)"
same,binding signal,[13],"1.31 fold enrichment (6-mer frequency, TF over GST control)"
same,binding signal,[14],"1.23 fold enrichment (6-mer frequency, TF over GST control)"
same,binding signal,[15],"1.39 fold enrichment (6-mer frequency, TF over GST control)"
same,binding signal,[16],"1.27 fold enrichment (6-mer frequency, TF over GST control)"
same,binding signal,[17],"1.4 fold enrichment (6-mer frequency, TF over GST control)"
same,binding signal,[18],"1.42 fold enrichment (6-mer frequency, TF over GST control)"
